Source: PubChem BioAssay AID588492 (Sanford-Burnham Center for Chemical Genomics, 2011)
Screen size: about 360,000 compounds; about 2,300 (0.64%) were called active.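 The calls were made as follows: active = compounds giving at least 50% protection of heart cells from peroxide-induced death in the single-dose screen, raw or plate-pattern-corrected value; inactive = the rest.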 The full list was thinned out, with actives kept by preference.

Experiment: H9c2 cardiomyocyte survival under peroxide injury – uHTS, H9c2 cells, ATPLite luminescence, primary screen (AID 588492);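 also: 0% = DMSO wells with peroxide and 100% = DMSO wells without peroxide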
Details: H9c2 cardiomyocytes, 2 h, at 20 µM, stronger effect = higher value

SMILES | protection from H2O2 cell death
CCO[C@H]1OC(C(=O)N2CCOCC2)=C[C@@H](c2ccc3c(c2)OCO3)[C@@H]1CCCO | 2.8% (inactive)
CCN(CC)CCCNC(=O)c1c(O)c2cc(F)cc3c2n(c1=O)C(C)CC3 (stereo not drawn) | 22.2% (inactive)
CCOc1ccc(NC(=O)[C@H](C)NC(=O)C2CC(=O)N(c3ccc(OC)cc3)C2)cc1 (stereo partly drawn) | -1.8% (inactive)
CCc1nc2ccc(C(=O)N(C)Cc3ccco3)cn2c1N(C)C(=O)Cc1ccccc1 | -2.1% (inactive)
CCc1cc(=O)oc2cc(OCC(=O)N3CCCc4ccccc43)ccc12 | 22.6% (inactive)
CCC1(CC)NC(=O)N(CC(=O)OCC(=O)c2cc(C)c(C)cc2C)C1=O | 4.7% (inactive)
CC(=O)c1cccc(-c2cnc3c(NC=O)cc(-c4ccc(N(C)C)cc4)cn23)c1 | 34.4% (inactive)
CC(=O)NC(c1cccs1)c1cc(Br)c2cccnc2c1O (stereo not drawn) | 43.4% (inactive)
O=C(CN(c1ccc2c(c1)OCCO2)S(=O)(=O)c1ccccc1)Nc1ccc2c(c1)OCO2 | 79.8% (active)
CC(C)[C@@H]1COC(c2cccc(C3=N[C@H](C(C)C)CO3)c2)=N1 | -14.6% (inactive)
CCOC(=O)N1CCN(C(=O)CN(C2CCCCC2)S(C)(=O)=O)CC1 | -2.2% (inactive)
Oc1c(Cl)cc(Cl)cc1/C=N/c1ncn[nH]1 | 26.3% (inactive)
Cc1ccc(NS(=O)(=O)c2ccc3c(c2)NC(=O)CO3)cc1 | -11.5% (inactive)
Cc1ccccc1Cn1c(C)c(C(=O)NCc2cccc(C(F)(F)F)c2)sc1=O | -2.6% (inactive)
Cc1cc(C)c(CN2CCN(C(=O)Cn3ccc(NC(=O)OCc4ccccc4)nc3=O)CC2)c(C)c1 | -25% (inactive)
CCc1ccc(-c2nc(SCC(=O)NC3CCCC3)n[nH]2)cc1 | -11.6% (inactive)
O=C(CCc1ccc(O)cc1)NN=Cc1cc(Br)ccc1O | 41.5% (inactive)
CC1CCC2(CC1)NC(=O)N(CC(=O)c1cccn1C)C2=O (stereo not drawn) | 7.1% (inactive)
COc1ccc(OC)c(CN2C(=O)CCC2(C)C(=O)NC2CCCCCC2)c1 (stereo not drawn) | 1.4% (inactive)
COc1cc(C(C)=O)ccc1OC(C)C(=O)Nc1ccc(S(=O)(=O)N2CCCC2)cc1 (stereo not drawn) | 4.6% (inactive)
Cc1nn(-c2ccccc2)c(C)c1/C=N/NC(=O)CSc1nc2ccccc2c(=O)n1-c1ccccc1 | 22.5% (inactive)
CCOC(=O)Nc1ccc(S(=O)(=O)N(C)C(C)C)cc1 | 3.1% (inactive)

SMILES | protection from H2O2 cell death
COc1ccc(CC(N)c2csc(NC(=O)Cc3ccccc3)n2)cc1 (stereo not drawn) | 10.4% (inactive)
CCCCn1nc(C(=O)OCC(=O)Nc2sccc2C(N)=O)c2ccccc2c1=O | 29.8% (inactive)
Cc1cc(C)c2c(n1)sc1c(=O)n(-c3ccccc3)c(=O)[nH]c12 | 4.5% (inactive)
O=C1CCN(Cc2ccc([N+](=O)[O-])cc2)CCN1[C@H](CO)Cc1ccccc1 | 0.1% (inactive)
O=c1[nH]nc(Cc2ccccn2)c2ccccc12 | 84.4% (active)
C=CCn1c(-c2ccc(Cl)cc2)ccc(C#N)c1=O | -10% (inactive)
COc1cc(NS(=O)(=O)c2ccc3ccccc3c2)c2ncccc2c1 | 61.8% (active)
CCc1nc2ccc(C(=O)NCCNC(C)=O)cn2c1N(CC)Cc1cccc(Br)c1 | 4.8% (inactive)
O=[N+]([O-])c1ccc2c(c1)C(N1CCOCC1)/C(=C/C1(O)CCCCC1)O2 (stereo not drawn) | 1.3% (inactive)
COc1ccccc1OCC(=O)Nc1ccccc1C(=O)NC1CC1 | 4.6% (inactive)
COc1cccc(-c2nnc(NC(=O)c3ccc(S(=O)(=O)N(CC(C)C)CC(C)C)cc3)o2)c1 | 56.4% (active)
O=S(=O)(Nc1ccc2ccccc2c1)N1CCCCC1 | -4% (inactive)
CCOC(=O)c1sc(NC(=O)C2CSC3(C)CCC(=O)N23)nc1C (stereo not drawn) | 4% (inactive)
CN=c1scc(-c2cc(OC)ccc2OC)n1/N=C/c1c(C)[nH]c2ccccc12 | 0.4% (inactive)
Nc1c(N(CCO)C(=O)C2CCCCC2)c(=O)[nH]c(=O)n1Cc1ccccc1 | -1.8% (inactive)
O=c1c2ccccc2ncn1/N=C/c1ccccc1 | -10.6% (inactive)
NC(=O)c1ccsc1NC(=O)COC(=O)Cc1n[nH]c(=O)c2ccccc12 | 78.3% (active)
CC(C(=O)Nc1ccc(S(=O)(=O)N2CCCC2)cc1)N(C)Cc1ccc(F)cc1 (stereo not drawn) | 0.3% (inactive)
C#Cc1cc(N2CCN(C(=O)c3ccoc3)CC2)n2nc(-c3cccc(Cl)c3)cc2n1 | 84.5% (active)
Cc1cc(C(=O)OCC(=O)NCc2ccco2)c(C)n1-c1ccccc1 | -1.9% (inactive)
CCOC(=O)Cc1csc(NC(=O)COc2ccc3c(C)cc(=O)oc3c2)n1 | 71.2% (active)
Cn1c(C(=O)N2CCC(C(N)=O)CC2)cc2c(=O)n(C)c3ccccc3c21 | 1.2% (inactive)

SMILES | protection from H2O2 cell death
O=C(Nc1cccc2cccnc12)c1ccc2sc([C@H]3C[C@H](O)[C@@H](CO)O3)nc2c1 | 76.9% (active)
CCCn1c(SCC(=O)Nc2ccc(C)c(S(=O)(=O)N3CCOCC3)c2)n[nH]c1=O | 6.6% (inactive)
CCN(CC)c1ccc(C(=O)NNC(=O)CCc2nc3ccccc3c(=O)[nH]2)cc1 | 56.2% (active)
CC1=C/C(=N\S(=O)(=O)c2ccccc2)C(C(C)C)=CC1=O | 63.7% (active)
CCn1c(C(O)c2cc(OC)ccc2OC)nc2ccccc21 (stereo not drawn) | -3.6% (inactive)
Cc1cccc(Nc2nnc(SCC(=O)c3c(N)n(C4CC4)c(=O)[nH]c3=O)s2)c1C | -2.2% (inactive)
CCOc1ccc(OCC)c(NC(=O)CSc2nnc(Cn3cnc4ccccc43)n2C)c1 | -3.2% (inactive)
CCOC(=O)c1ccc(N/C(=N/S(=O)(=O)c2ccccc2)c2ccccc2)cc1 | 1.3% (inactive)
Cc1cc(O)ccc1NC1=CC(=O)CC(C)(C)C1 | -13.4% (inactive)
C[C@H]1Cn2cnc(C(=O)N[C@H](C)c3ccccc3)c2C(=O)N1 | 7.3% (inactive)
CC(C)CNC(=S)NNC(=O)c1ccccc1OC(F)F | -3.4% (inactive)
COc1cc(CO)c(C2(CO)CCCC2)cc1OC | 2.5% (inactive)
O=C(Cn1cnc2ccccc21)Nc1ccccc1-c1ccccc1 | -5.3% (inactive)
Cc1ccc(C)c(C(=O)COC(=O)Cn2[nH]c(=O)c3ccccc3c2=O)c1 | 82% (active)
Cc1cc(C(=O)N/N=C/c2cc([N+](=O)[O-])cc(C)c2O)n[nH]1 | 58.2% (active)
CN(C)CCNc1ccc(-c2n[nH]c(=O)c3ccccc23)cc1[N+](=O)[O-] | 61.1% (active)
COc1ccc(-c2ccc(Nc3ccc(S(=O)(=O)N4CCCC4)cc3)nn2)cc1OC | 58.5% (active)
O=C(N/N=C/c1cc(Cl)cc([N+](=O)[O-])c1O)C(O)(c1ccccc1)c1ccccc1 | 56.6% (active)
Cc1cccc(C)c1NC(=O)CNC(=O)c1ccc2c(c1)OCCO2 | 0.8% (inactive)
CCCCCN(C(=O)NC(=O)Nc1ccccc1C)S(C)(=O)=O | -4.1% (inactive)
O=C(c1ccccc1)N1CCN(C(=O)c2cc3nc(-c4ccccc4)cc(C(F)(F)F)n3n2)CC1 | 11.3% (inactive)
CCc1nc2ccc(C(=O)NC3CCN(Cc4ccccc4)CC3)cn2c1N(C)CCN1CCOCC1 | 7% (inactive)

SMILES | protection from H2O2 cell death
O=C(COC(=O)Cn1[nH]c(=O)c2ccccc2c1=O)Nc1ncc(Cl)cc1Cl | 79.9% (active)
Cc1cc(-n2nc(C)cc2C)n2ncc(-c3ccccc3)c2n1 | 14.3% (inactive)
Cn1c2c(c(=O)n(C)c1=O)C(c1ccc(O)cc1)Nc1ccccc1O2 (stereo not drawn) | 2.1% (inactive)
c1ccc(Cc2nn3c(Cn4cnc5ccccc54)nnc3s2)cc1 | -4.9% (inactive)
COc1cc(-c2nnc(NC(=O)CS(=O)(=O)c3ccc(Cl)cc3)o2)cc(OC)c1OC | 6.5% (inactive)
O=[N+]([O-])c1cc(Cl)cc(/C=N/NC(=S)Nc2cc(S(=O)(=O)N3CCOCC3)ccc2Cl)c1O | -20.3% (inactive)
O=C(Nc1ccc(C(=O)O)cc1)/C(=C/c1ccc([N+](=O)[O-])cc1)NC(=O)c1ccccc1 | 4.6% (inactive)
Cc1ccc2cc(/C=N/NC(=O)[C@@H]3CCCN3)c(Cl)nc2c1 | 14% (inactive)
COC(=O)c1ccc2nc(-c3ccc(Cl)cc3)c(Cc3cccc(F)c3)n2c1 | -2.7% (inactive)
Cc1cc(C)c(-c2csc(NC(=O)CCCc3nc4ccccc4c(=O)[nH]3)n2)c(C)c1 | -4.2% (inactive)
CCOC(=O)C1CCN(S(=O)(=O)c2ccc3c(c2)N(C)C(=O)CC(=O)N3C)CC1 | -1.6% (inactive)
CCOCCCNC(=O)C(NC(=O)c1ccc(=O)[nH]c1)c1ccc(Cl)cc1 (stereo not drawn) | -7.9% (inactive)
CCn1c2ccc(F)cc2c2nnc(SCCN3CCOCC3)nc21 | 3.7% (inactive)
O=C(Nc1ccccc1)c1cc2ccccc2[nH]1 | 3.8% (inactive)
NC(=O)c1cc(-c2cccnc2)nc2ccc(Br)cc12 | 0.3% (inactive)
COc1ccc(-c2cc(C(=O)N(C)Cc3ccc(OC)c(OC)c3OC)c3ccccc3n2)cc1OC | 67.1% (active)
CCOc1cccc(-c2nn3c(-c4ccccn4)nnc3s2)c1 | 68% (active)
CCOc1cc2c(Cl)ncnc2c(OCC)c1OCC | 0.8% (inactive)
COc1ccc(-c2cc(NC=O)c3ncc(-c4cc(OC)c(OC)c(OC)c4)n3c2)c(OC)c1 | 17.5% (inactive)
Cc1cccc(NC(=O)c2nc[nH]c2C(=O)NCC(=O)OCc2ccccc2)c1 | 86.4% (active)
O=C(CSc1c2c(nc3ccc(Cl)cc13)CCCC2)NCc1ccco1 | 5.3% (inactive)
O=C(NC(=O)N1CCSCC1)c1c(Cl)cccc1Cl | 4.6% (inactive)
